Assay [1] can be described thus: BSK_BF4T_SRB: Viability Assessment in the BioMAP Diversity Plus: BF4T Assay (AID 2284274).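 For AC50: measured 24 h after compound addition.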 As to conditions: primary human bronchial epithelial cells with fibroblasts. A digest of the protocol: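 Cytotoxicity measured as total protein: cells fixed with 10% TCA, stained with 0.1% SRB, read at 560 nm. Bronchial epithelial/dermal fibroblast co-culture, 24 h after dosing, with positive-direction fitting relative to DMSO.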

Read-out in assay [2]: urokinase Plasminogen Activator (uPA), PLAU (gene 5328)
As to the kind of experiment: BSK_BF4T_uPA: BioMAP Diversity Plus: BF4T Assay for urokinase Plasminogen Activator (uPA) Biomarker Activity (AID 2284275). Particulars: primary human bronchial epithelial cells with fibroblasts. Summed up: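 uPA levels measured by ELISA at 24 hours in BF4T cultures (bronchial epithelial cells plus dermal fibroblasts) and compared with DMSO; cytotoxicity tracked in parallel cultures by sulforhodamine B staining.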

Read-out in assay [3]: Matrix Metallopeptidase 9 (MMP9), MMP9 (gene 4318)
As to the kind of experiment: BSK_BF4T_MMP9: BioMAP Diversity Plus: BF4T Assay for Matrix Metallopeptidase 9 (MMP9) Biomarker Activity (AID 2284276). Particulars: primary human bronchial epithelial cells with fibroblasts. A digest of the protocol: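 MMP-9 levels were measured by ELISA after 24 h exposure of bronchial epithelial cell/dermal fibroblast co-cultures, with DMSO as baseline. Parallel cultures were stained with 0.1% SRB after TCA fixation, read at 560 nm, to flag overt cytotoxicity.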

Read-out in assay [4]: Intercellular Adhesion Molecule 1 (ICAM1), ICAM1 (gene 3383)
In words: BSK_BE3C_ICAM1: BioMAP Diversity Plus: BE3C Assay for Intercellular Adhesion Molecule 1 (ICAM1) Biomarker Activity (AID 2284278).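 For outcome: cell-surface ICAM-1 protein level quantified by ELISA.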 Particulars: primary human bronchial epithelial cells. A digest of the protocol: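 ICAM-1 quantified by ELISA and fitted against DMSO baseline, 24 h post-dosing in BE3C cultures of primary human lung bronchial epithelial cells. Cytotoxicity checked in parallel cultures by total protein SRB staining.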

Read-out in assay [5]: Interferon-inducible T-cell alpha chemoattractant (ITAC), CXCL11 (gene 6373)
As to the kind of experiment: BSK_BE3C_ITAC: BioMAP Diversity Plus: BE3C Assay for Interferon-inducible T-cell alpha chemoattractant (ITAC) Biomarker Activity (AID 2284279). Particulars: primary human bronchial epithelial cells. A digest of the protocol: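 The assay measures I-TAC levels by ELISA in human primary bronchial epithelial cell cultures 24 hours after chemical treatment. Values reflect signal increase over the DMSO baseline.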

Read-out in assay [6]: Interleukin-8 (IL8), CXCL8 (gene 3576)
In words: BSK_BE3C_IL8: BioMAP Diversity Plus: BE3C Assay for Interleukin-8 (IL8) Biomarker Activity (AID 2284280). As to conditions: primary human bronchial epithelial cells. Summed up:
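Dose human bronchial epithelial cells with chemical; incubate 24 h; quantify IL-8 by ELISA; fit response upward versus DMSO controls.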

Read-out in assay [7]: Epidermal growth factor receptor (EGFR), EGFR (gene 1956)
As to the kind of experiment: BSK_BE3C_EGFR: BioMAP Diversity Plus: BE3C Assay for Epidermal growth factor receptor (EGFR) Biomarker Activity (AID 2284281). Particulars: primary human bronchial epithelial cells. A digest of the protocol:
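ELISA read-out of EGFR levels on human bronchial epithelial primary cells collected 24 h post-dosing. DMSO served as negative control and baseline for gain-of-signal fitting.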

Read-out in assay [8]: KRT18 (gene 3875)
As to the kind of experiment: BSK_BE3C_Keratin818: BioMAP Diversity Plus: BE3C Assay for Keratin 818 Biomarker Activity (AID 2284282). As to conditions: primary human bronchial epithelial cells. A digest of the protocol:
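ELISA readout of Keratin 8/18 in human primary bronchial epithelial cultures after 24 h chemical exposure, DMSO baseline. Parallel SRB staining (0.1%, TCA-fixed, 560 nm) served as cytotoxicity check.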

Read-out in assay [9]: Matrix Metallopeptidase 9 (MMP9), MMP9 (gene 4318)
As to the kind of experiment: BSK_BE3C_MMP9: BioMAP Diversity Plus: BE3C Assay for Matrix Metallopeptidase 9 (MMP9) Biomarker Activity (AID 2284283). As to conditions: primary human bronchial epithelial cells. Summed up: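 Human primary bronchial epithelial cells exposed 24 h to compound. MMP9 quantified by ELISA. SRB total-protein staining of parallel cultures assesses cytotoxicity. Positive-direction fit relative to DMSO.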

Read-out in assay [10]: Plasminogen activator inhibitor-1 (PAI1), SERPINE1 (gene 5054)
As to the kind of experiment: BSK_CASM3C_PAI1: BioMAP Diversity Plus: CASM3C Assay for Plasminogen activator inhibitor-1 (PAI1) Biomarker Activity (AID 2284284). Particulars: primary human coronary artery smooth muscle cells.

Read-out in assay [11]: Monocyte Chemoattractant Protein-1 (MCP1), CCL2 (gene 6347)
As to the kind of experiment: BSK_hDFCGF_MCP1: BioMAP Diversity Plus: hDFCGF Assay for Monocyte Chemoattractant Protein-1 (MCP1) Biomarker Activity (AID 2284285). Particulars: primary human foreskin fibroblasts. Summed up:
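MCP-1 ELISA readout was taken 24 hours after dosing primary human dermal fibroblasts in the hDFCGF system, with DMSO as baseline. Parallel sulforhodamine B staining of total protein tracked overt cytotoxicity.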

Read-out in assay [12]: Vascular cell adhesion molecule 1 (VCAM1), VCAM1 (gene 7412)
In words: BSK_IMphg_VCAM1: BioMAP Diversity Plus: IMphg Assay for Vascular cell adhesion molecule 1 (VCAM1) Biomarker Activity (AID 2284286). Particulars: primary human endothelial cells with macrophages. Summed up: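 ELISA read-out of VCAM-1 on venular endothelial cell/macrophage co-cultures at 24 h post-treatment, with DMSO as baseline and positive-direction fitting. Parallel sulforhodamine B total-protein staining (560 nm) served as the overt cytotoxicity measure.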

Read-out in assay [13]: Intercellular Adhesion Molecule 1 (ICAM1), ICAM1 (gene 3383)
In words: BSK_hDFCGF_ICAM1: BioMAP Diversity Plus: hDFCGF Assay for Intercellular Adhesion Molecule 1 (ICAM1) Biomarker Activity (AID 2284287). Particulars: primary human foreskin fibroblasts. Summed up: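 ICAM-1 ELISA readout 24 h after dosing, DMSO as baseline, in human dermal foreskin fibroblast cultures. Cytotoxicity checked in parallel wells by SRB staining (0.1% SRB, 10% TCA fixation, 560 nm).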

Read-out in assay [14]: CD40, CD40 (gene 958)
In words: BSK_IMphg_CD40: BioMAP Diversity Plus: IMphg Assay for CD40 Biomarker Activity (AID 2284288). As to conditions: primary human endothelial cells with macrophages. A digest of the protocol:
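ELISA read-out of cell-surface CD40 at 24 h in human venular endothelial cell/macrophage co-cultures. Activity fitted in the positive direction against DMSO; parallel SRB staining (560 nm) gauges overt cytotoxicity.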

Read-out in assay [15]: TIMP metallopeptidase inhibitor 2 (TIMP2), TIMP2 (gene 7077)
As to the kind of experiment: BSK_hDFCGF_TIMP2: BioMAP Diversity Plus: hDFCGF Assay for TIMP metallopeptidase inhibitor 2 (TIMP2) Biomarker Activity (AID 2284289). As to conditions: primary human foreskin fibroblasts. Summed up:
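Primary human foreskin fibroblasts in the hDFCGF system, dosed for 24 h; TIMP-2 level measured by ELISA, fitted in the positive direction against DMSO; cytotoxicity checked in parallel by sulforhodamine B total protein staining.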

Read-out in assay [16]: Interleukin-1 alpha (IL1a), IL1A (gene 3552)
As to the kind of experiment: BSK_IMphg_IL1a: BioMAP Diversity Plus: IMphg Assay for Interleukin-1 alpha (IL1a) Biomarker Activity (AID 2284290). As to conditions: primary human endothelial cells with macrophages. Summed up: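 IL-1α is quantified by ELISA at 24 h in the endothelial/macrophage IMphg co-culture, with gain of signal fitted relative to DMSO. Parallel SRB total-protein staining flags overt toxicity.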

Read-out in assay [17]: E-selectin (Homo sapiens) (UniProt P16581)
In words: BSK_IMphg_ESelectin: BioMAP Diversity Plus: IMphg Assay for Eselectin Biomarker Activity (AID 2284291). Particulars: primary human endothelial cells with macrophages. Summed up: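 Analysed against DMSO baseline in the positive fitting direction, this endpoint is an ELISA read of E-selectin. It comes from human venular endothelial cells co-cultured with macrophages, sampled 24 h post-dose.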

A short description of assay [18]: BSK_IMphg_SRB: Viability Assessment in the BioMAP Diversity Plus: IMphg Assay (AID 2284292).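 Note: measured one day after compound addition.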 As to conditions: primary human endothelial cells with macrophages. Summed up:
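SRB viability endpoint: cultures of human endothelial cells plus macrophages fixed with 10% TCA, stained with 0.1% SRB, read at 560 nm 24 h post-dosing. Only gain-of-signal fitted, relative to DMSO.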

Read-out in assay [19]: Interleukin-8 (IL8), CXCL8 (gene 3576)
As to the kind of experiment: BSK_IMphg_IL8: BioMAP Diversity Plus: IMphg Assay for Interleukin-8 (IL8) Biomarker Activity (AID 2284277). As to conditions: primary human endothelial cells with macrophages. Summed up: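 IL-8 levels were measured by ELISA 24 h after dosing in primary human venular endothelial cell–macrophage cultures, referenced to DMSO; parallel SRB staining monitored overt cytotoxicity.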

Read-out in assay [20]: Plasminogen Activator Inhibitor-1 (PAI1), SERPINE1 (gene 5054)
In words: BSK_BF4T_PAI1: BioMAP Diversity Plus: BF4T Assay for Plasminogen Activator Inhibitor-1 (PAI1) Biomarker Activity (AID 2284273). Particulars: primary human bronchial epithelial cells with fibroblasts. A digest of the protocol:
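PAI-1 levels quantified by ELISA 24 h post-dosing in bronchial epithelial cell plus dermal fibroblast cultures. Signal gain referenced to DMSO baseline. Sulforhodamine B total-protein staining of parallel wells checked cytotoxicity.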

Structures are written as SMILES. “And” between values parts separate entries of the source, which are not always exact repeats. Identical values can stand only once. Some compounds were tested as several samples or in several runs, with calls that do not always agree. The source made the active and inactive calls. Rule for the calls: active = hit-call score of the fitted dose curve at least 0.9, where 1 is the maximum; inactive = score below 0.9.

The record followed here is PubChem BioAssay (EPA / NIEHS).

E-selectin (Homo sapiens), sequence (P16581 whole entry, looked up): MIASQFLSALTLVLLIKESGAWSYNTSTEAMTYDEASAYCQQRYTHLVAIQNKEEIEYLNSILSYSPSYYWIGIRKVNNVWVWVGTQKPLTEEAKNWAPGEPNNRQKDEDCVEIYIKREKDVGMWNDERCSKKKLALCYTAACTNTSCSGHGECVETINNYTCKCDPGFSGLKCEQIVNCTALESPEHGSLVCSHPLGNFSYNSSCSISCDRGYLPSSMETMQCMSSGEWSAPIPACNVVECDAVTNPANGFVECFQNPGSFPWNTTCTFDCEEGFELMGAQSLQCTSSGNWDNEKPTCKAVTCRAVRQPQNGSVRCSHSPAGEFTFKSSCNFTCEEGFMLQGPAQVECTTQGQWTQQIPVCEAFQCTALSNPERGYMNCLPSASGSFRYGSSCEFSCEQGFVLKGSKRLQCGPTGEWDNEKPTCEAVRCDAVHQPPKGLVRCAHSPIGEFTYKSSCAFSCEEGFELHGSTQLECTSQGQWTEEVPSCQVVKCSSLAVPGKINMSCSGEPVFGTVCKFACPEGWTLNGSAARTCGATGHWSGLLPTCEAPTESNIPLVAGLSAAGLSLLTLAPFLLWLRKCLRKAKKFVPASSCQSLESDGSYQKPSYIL

As to `O=S(=O)(Cl)C(F)(F)C(F)(F)C(F)(F)C(F)(F)C(F)(F)C(F)(F)C(F)(F)C(F)(F)F`, the AC50 (usually the concentration giving half of the maximal activity seen) in [1] is 50.8 µM (active) and 46.8 µM (active); in assay [2], 30 µM (active); in assay [3], 49.2 µM (active) and 47.7 µM (active); in [4] it was 54.9 µM (active) and 54.8 µM (active); in assay [5], 53.8 µM (active) and 55.1 µM (active); in [6], 41.3 µM (active) and 21.5 µM (active). The AC50 was 22.7 µM (active) and 30 µM (active) in assay [7]; 46.7 µM (active) in assay [8]; 55.1 µM (active) and 55.2 µM (active) in [9]. In addition, the result in assay [2], in [8], in assay [10], in assay [11], in assay [12] and in assay [13] was inactive. Further, the result in assay [14], in assay [15], in [16], in assay [17] and in [18] was inactive.
In the case of `C=CC(=O)OCC(F)(F)C(F)(F)C(F)(F)COC(=O)C=C`, the AC50 in [1] is 43.4 µM (active) and 47.1 µM (active); in assay [2], 30 µM (active) and 25.7 µM (active); in [3] it was 21.5 µM (active) and 21.8 µM (active); in assay [19], 50.7 µM (active) and 45.9 µM (active); in [4] it was 38.5 µM (active) and 35.5 µM (active); in assay [5], 45 µM (active) and 43 µM (active). In addition, the AC50 in assay [6] was 13.2 µM (active) and 8.09 µM (active); in [9], 8.23 µM (active) and 8.72 µM (active); in assay [10], 46 µM (active) and 48.8 µM (active); in assay [11], 2.84 µM (active) and 2.59 µM (active); in [12], 35 µM (active) and 40 µM (active); in assay [13] it was 2.6 µM (active) and 2.45 µM (active). Moreover, the AC50 was 22.6 µM (active) and 23.9 µM (active) in assay [14]; 45 µM (active) in assay [16]. Also, the outcome in [7], in assay [8], in assay [15] and in [16] was inactive.
As for `O=C(Cl)C(F)(F)C(F)(F)C(F)(F)C(F)(F)C(F)(F)C(F)(F)C(F)(F)F`, the result in assay [1], in assay [2], in [3], in assay [4], in [5] and in assay [6] was inactive. The outcome in assay [7], in assay [8], in assay [9], in [10], in [11] and in [12] was inactive. Besides, the outcome in assay [13], in assay [14], in [15] and in assay [16] was inactive. Moreover, the AC50 in assay [2] was 21.6 µM (active); in [3], 18.7 µM (active); in [19], 30 µM (active) and 36.9 µM (active); in [6], 15.9 µM (active).
For the compound `O=C(O)C(F)(F)C(F)(F)C(F)(F)C(=O)O`, the outcome in assay [20], in assay [1], in [2], in assay [3], in assay [4] and in [5] was inactive. For the same compound, the outcome in [6], in assay [7], in assay [8], in assay [9], in assay [10] and in [11] was inactive. In addition, the result in assay [12], in assay [13], in assay [14], in [15], in assay [16] and in assay [17] was inactive. Moreover, the AC50 in assay [14] is 43.1 µM (active).
On to `NCC(F)(F)C(F)(F)C(F)(F)C(F)(F)C(F)(F)C(F)(F)F`, for which the outcome in assay [1], in [2], in assay [3], in assay [4], in assay [5] and in [6] was inactive. For the same compound, the outcome in assay [7], in assay [8], in assay [9], in assay [10], in assay [11] and in assay [12] was inactive. For the same compound, the outcome in assay [13], in assay [14], in [15] and in [16] was inactive. In addition, in [3], the AC50 was 0.778 µM (active).
